# Results as given in article PMC4336329 (PLoS ONE, 2015).
# Screen size: about 310,000 compounds; about 14,000 (4.5%) showed an effect of 50% or more. Effects have a minus sign here. The entries come from a sample that favours strong results as a whole.
# Target: human ether-à-go-go-related gene (hERG) potassium channel (human, UniProt Q12809)
# Test: primary screen, population patch clamp on CHO cells stably expressing hERG; higher = less effect of the substance
# Procedure: Briefly, Chinese hamster ovary (CHO) cells stably expressing the hERG channel were dislodged from tissue culture flasks and dispensed into PPC plates. […] During the recording, background leak currents were estimated by a 100 ms step to -80 mV from an initial holding potential of -70 mV and subtracted from the subsequent current measurement. The campaign was conducted in two phases using slight differences in recording protocol. In the first phase, the initial voltage pulse used a 100 ms step to -30 mV from a holding potential of -70 mV, a 2 s conditioning step to +25 mV, and a 2 s test step to -30 mV. During the second phase of the screen, the potential during the conditioning step was raised to +45 mV. In both phases of the campaign, a secondary voltage pulse was applied using the same parameters as the second phase initial pulse. The initial and secondary pulses were applied in the absence of compound, and upon application of 1 μM and 10 μM test concentrations. […]
# 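Note: peak tail current of the secondary pulse compared with the same well before compound.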
# Chain of human ether-à-go-go-related gene (hERG) potassium channel (Q12809 whole entry, looked up): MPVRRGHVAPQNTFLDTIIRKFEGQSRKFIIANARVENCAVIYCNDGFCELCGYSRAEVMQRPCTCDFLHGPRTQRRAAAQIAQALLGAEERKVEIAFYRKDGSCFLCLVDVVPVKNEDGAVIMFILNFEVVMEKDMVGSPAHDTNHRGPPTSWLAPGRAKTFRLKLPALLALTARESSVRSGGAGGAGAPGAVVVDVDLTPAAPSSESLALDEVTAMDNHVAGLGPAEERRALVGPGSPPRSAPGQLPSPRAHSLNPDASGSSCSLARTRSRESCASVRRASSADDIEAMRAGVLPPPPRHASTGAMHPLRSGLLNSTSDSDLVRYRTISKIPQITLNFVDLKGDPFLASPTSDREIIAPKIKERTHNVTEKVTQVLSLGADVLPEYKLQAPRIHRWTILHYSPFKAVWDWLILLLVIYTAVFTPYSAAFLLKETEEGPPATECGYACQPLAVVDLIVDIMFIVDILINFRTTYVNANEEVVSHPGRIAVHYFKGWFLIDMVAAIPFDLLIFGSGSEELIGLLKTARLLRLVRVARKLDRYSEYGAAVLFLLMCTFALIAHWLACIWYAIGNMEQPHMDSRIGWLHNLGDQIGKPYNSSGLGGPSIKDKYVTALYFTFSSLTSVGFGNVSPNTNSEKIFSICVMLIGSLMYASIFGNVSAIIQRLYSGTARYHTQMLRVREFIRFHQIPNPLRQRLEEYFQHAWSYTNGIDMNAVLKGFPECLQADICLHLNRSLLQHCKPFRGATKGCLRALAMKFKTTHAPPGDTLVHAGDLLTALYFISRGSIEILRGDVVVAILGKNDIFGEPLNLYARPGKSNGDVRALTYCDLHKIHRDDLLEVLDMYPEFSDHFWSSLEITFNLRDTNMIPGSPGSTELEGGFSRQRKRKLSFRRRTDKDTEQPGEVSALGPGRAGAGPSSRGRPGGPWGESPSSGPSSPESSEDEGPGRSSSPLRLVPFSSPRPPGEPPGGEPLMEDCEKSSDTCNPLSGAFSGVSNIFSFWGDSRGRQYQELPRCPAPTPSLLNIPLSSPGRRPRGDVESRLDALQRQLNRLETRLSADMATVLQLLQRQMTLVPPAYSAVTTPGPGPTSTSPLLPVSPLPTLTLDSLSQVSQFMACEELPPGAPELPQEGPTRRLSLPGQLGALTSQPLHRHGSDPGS
row,SMILES,"hERG current change (%, negative = inhibition) at 10uM [%]"
1,CCCCOC(=O)NC1(C)CCS(=O)(=O)C1 (centres unmarked),27.1
2,COc1ccc(CC(=O)OCc2cc3ccc(C)cc3[nH]c2=O)cc1,9.18
3,Cc1cccc(NC(=O)CCN2C(=O)c3cccc([N+](=O)[O-])c3C2=O)c1,10.8
4,COc1ccccc1-c1nc(S(=O)(=O)c2ccccc2)c(N2CCCCC2)o1,14.4
5,Cc1cc(NC(=O)CSc2nnc(-c3cccnc3)n2C2CCCCC2C)no1 (centres unmarked),3.83
6,Cc1ccc2c(c1)N(CC(=O)NCc1cccs1)C(=O)CO2,5.4
7,CN(C)S(=O)(=O)N1CCc2ccc(NC(=O)c3ccc(C(F)(F)F)cc3)cc2C1,25.4
8,O=C(c1c[nH]c2ccccc12)N1CCN(Cc2ccccc2)CC1,-13.5
9,Cn1c(N2CCN(C(=O)NCc3ccccc3)CC2)nc2ccccc21,-60
10,CCOC(=O)CSc1n[nH]c(NS(=O)(=O)c2ccccc2C(F)(F)F)n1,-1.78
11,O=C(NCc1ccccc1)C1=C[C@@H](c2ccc(Br)cc2)C[C@@H](OCCCCO)O1,-36.8
12,O=C(O)CCCCCNC(=O)c1ccccc1,8.89
13,O=C1c2ccccc2C(=O)C1c1ccccn1,6.76
14,CC1CCCN(C(=O)CCc2nnc(-c3ccc4c(c3)OCO4)o2)C1 (centres unmarked),-4.43
15,Cc1csc(-c2coc3cc(O)cc(C)c3c2=O)n1,2.27
16,CCCCN(C)CC(O)Cn1cc(/C=C/C(=O)c2cccs2)c2ccccc21 (centres unmarked),-33.7
17,COc1ccccc1CCCNC(=O)C1CCC(=O)N(CCc2cccc(F)c2)C1 (centres unmarked),-19.1
18,Cc1ccc(Cn2ncc3c(N4CCN(c5ccc(C)cc5)CC4)ncnc32)cc1,8.18
19,COC(=O)Cn1cc(/C=C/c2cc[n+](C)cc2)c2ccccc21.[I-],5.7
20,O=S(=O)(c1ccc(Cl)cc1)N1CCC(O)(CN2CCN(Cc3ccccc3)CC2)CC1,-75.8
21,CC(C)CCN(CC(=O)NC1CCCC1)C(=O)C(=O)Nc1ccc2c(c1)OCCO2,11
22,O=C(CCc1ccccc1)NNC(=O)Cc1ccc(Cl)cc1,13.1

row,SMILES,"hERG current change (%, negative = inhibition) at 10uM [%]"
1,Cc1nc(SCc2c(Cl)cccc2Cl)nc(OC(=O)N(C)C)c1C,-4.32
2,Cc1cc(NC(=O)COC(=O)C2CCCN2C(=O)c2cccs2)no1 (centres unmarked),-4.36
3,CN1CCC(NC(=O)c2cccc(Oc3ccccc3)c2)CC1,-8.93
4,O=c1c2ccccc2nc(SCc2ccccc2)n1Cc1ccco1,1.3
5,Cl.O=C(NCCc1ccccn1)c1cc(-c2cccc3ccccc23)nc2ccccc12,-27.1
6,COc1ccc(OC)c(-n2c(CN3CCC(C(N)=O)CC3)nc3ccccc3c2=O)c1,-0.126
7,CC(OC(=O)CCC(=O)c1ccccc1)C(=O)Nc1ccc(F)cc1 (centres unmarked),-284
8,Clc1ccccc1-c1ccc(/C=N/n2cnnc2)o1,-24.1
9,Cl.Fc1ccccc1C(c1nnnn1Cc1ccc2c(c1)OCO2)N1CCN(Cc2ccco2)CC1 (centres unmarked),-56.4
10,CCN(CC)CCNC(=O)COc1ccc(OC)cc1.Cl,-9.07
11,CCc1ccc(NS(=O)(=O)c2ccc3[nH]cc(C(=O)NCC4CCCO4)c(=O)c3c2)cc1 (centres unmarked),15.4
12,Br.Cc1ccccc1Cn1c(=N)n(CC(=O)c2ccco2)c2ccccc21,-65
13,COc1cccc(-c2ccc(NC(=O)C3CCCN(Cc4cnn(C(C)C)c4)C3)cc2)c1 (centres unmarked),-79.7
14,COc1cc(N(C)C)c([N+](=O)[O-])cc1C(=O)NC(C)CNc1ccc([N+](=O)[O-])cc1Cl (centres unmarked),-2.36
15,COc1cc(OC)cc(C(=O)N[C@H](C(=O)Nc2ccc(NC(C)=O)cc2)C(C)C)c1,13
16,CN1CCN(c2oc(-c3ccc([N+](=O)[O-])cc3)nc2C#N)CC1,-66.1
17,Cc1cc(C)nc(/N=C2\NC(=O)CC(C(=O)O)N2c2ccc(Cl)cc2)n1 (centres unmarked),14.9
18,CCOCc1nnc(NC(=O)c2cc(C(=O)OC)cc([N+](=O)[O-])c2)s1,21.3
19,NNc1nc(-c2ccccc2Cl)nc2ccccc12,11.1
20,COc1ccc(S(=O)(=O)Cc2ccc(C(=O)NCCCN3CCc4ccccc4C3)o2)cc1,-51.2
21,CCOC(=O)C1C(c2ccc(Cl)cc2)NC(=S)NC1(O)C(F)(F)F (centres unmarked),16.7
22,Cn1c(CCC(=O)Nc2ccc(F)cc2)nc2cc(S(=O)(=O)N3CCOCC3)ccc21,-17.7
